Experimental data from PubChem BioAssay (NCI).
About 83,000 compounds went through this panel and 20% of them were active in at least one assay; those are over-represented in the sample as a whole.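 Method: cells in 96-well plates; compound added at one concentration; 48 h incubation; percent growth measured; values under 10 scored active.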 Unmarked numbers belong to inactive results. Active and inactive are the calls of the source.

Each compound was assayed on SK-MEL-2 melanoma (assay: NCI-60 one-dose screen, 48 h (100 = growth as untreated, 0 = no growth, -100 = all killed)). Conditions: 10 µM unless noted.
Protocol: Growth inhibition of the SK-MEL-2 human tumor cell line is measured as a screen for anti-cancer activity. Cells are grown in 96 well plates and exposed to the test compound for 48 hours. Compounds are tested at a single concentration, which is 10^-5 M for most compounds. The reported endpoint is percent growth (GI% or GIPRCNT), where numbers from 0 - 100% represent growth inhibition, and numbers from -100% - 0 represent cell death. For example, a value of 40 represents 60% growth inhibition. A value of 0 means no net growth occurred over the course of the experiment. A value of -40 indicates 40% of cells at the beginning of the experiment died by the end of the experiment. A value of -100 means all cells are dead at the end of the experiment.
NCI-60 Human Tumor Cell Lines Screen was performed using the standard one-dose NCI protocol, which is described in more detail at https://dtp.cancer.gov/discovery_development/nci-60/default.htm.
Compounds with GIPRCNT values below 10 were considered active. Activity score was based on GIPRCNT using the following formula: […]
Score is 0 for GIPRCNT values of 100 or above, 50 for GIPRCNT values of 0, and 100 for GIPRCNT values of -100.

SMILES	growth
CN1C(=O)C2(SCC(C(=O)NCc3ccccc3)N2C(=O)C2CCCCC2)c2ccccc21 (stereo not given)	81.8%
COc1ccc(-c2nnc(SCC(=O)c3ccc(Cl)cc3)o2)cc1	104%
Cc1cc(N[C@@H]2CCC[C@H](Nc3ccnc4cc(Cl)ccc34)C2)nc(N2CCCCCC2)n1	-75.7% (active)
CC[C@]1(O)C[C@@H]2CN(CCc3c([nH]c4ccccc34)[C@@](C(=O)OC)(c3cc4c(cc3OC)N(C)[C@H]3[C@@](O)(C(N)=O)[C@H](O)[C@]5(CC)[C@@H]6C[C@@H]6CN6CC[C@]43[C@@H]65)C2)C1	22.4%
COc1ccc(SC2c3cc(OC)c(OC)cc3Oc3nc(N)c(C#N)c(N)c32)cc1 (stereo not given)	-26.3% (active)
CCOc1ccc(-n2nc(C(=O)Nc3cc(OC)c(OC)c(OC)c3)nc2-c2cc(OC)c(OC)c(OC)c2)cc1	85.6%
COc1cc2c(cc1-c1c(C)noc1C)ncc1nc(C3CCOCC3)n([C@H](C)COC(F)F)c12	67%
CCOc1cc2ncc(C#N)c(Nc3ccc(F)c(Cl)c3)c2cc1NC(=O)CC1CCSS1 (stereo not given)	-49.2% (active)
COc1ccc(/C=C\c2cc(OC)c(OC)c(OC)c2)cc1OC(=O)c1cccc(Cn2cc(CCOC(=O)[C@H](N)Cc3cn(C)c4ccccc34)nn2)c1	51.1%
Cn1ncc2c(=O)nc3c(-c4ccccc4)n[nH]n3c21	112%
Cc1ccc(C(SCC(N)C(=O)O)(c2ccccc2)c2ccc(C)cc2)cc1 (stereo not given)	-24.4% (active)
O=S(=O)(Nc1ccc(I)cc1F)c1ccc(-c2cnc(C3CC3)o2)cc1	40.7%
CC(=O)c1nc2ccccc2n1CC(=O)c1cccc(Cl)c1	61.9%
CCCOc1cc2ccccc2cc1C(=O)Nc1nc(NC)c2c(ccc3nccc32)[nH]1	-60.8% (active)
CCn1c(Cc2ccccc2Nc2c(Cl)cccc2Cl)nnc1SCC(=O)NN1C(=O)/C(=C/c2cc(OC)c(O)c(OC)c2)SC1=S	30.7%
CSc1ccc(-c2ccccc(=O)c2O)cc1	15.2%
O=C1c2cc3c(cc2-c2c1c1ccc(F)cc1c(=O)n2C[C@H](O)[C@@H](O)[C@H](O)CO)OCO3	-27.2% (active)
C=C1c2nc3ccccc3n2C=C(c2ccc(Cl)cc2)N1Cc1ccc(OC)cc1	70.4%
COc1ccc(C(=O)/C=C/c2cccnc2Nc2cc(OC)c(OC)c(OC)c2)cc1	47.4%
Cc1ccc(NC(=O)C2CCC(CN3CCN(C)CC3)CC2)cc1Nc1nccc(-c2cccnc2)n1 (stereo not given)	112%

SMILES	growth
O=C1c2ccccc2C(=O)c2c(N=Nc3[nH]c(=S)[nH]c3O)cccc21	24.4%
CCOc1cc2c(cc1OCC)C(c1cc(OC)c(O)cc1Cl)NCC2 (stereo not given)	113%
COc1cc2c(cc1O)CC[C@@H]1[C@@H]2CC[C@]2(C)[C@@H](OCCCN(C)C)CC[C@@H]12	-85.9% (active)
CC(O)CN1CC(O)=C(c2nc3ccccc3s2)C1=N (stereo not given)	95.1%
COc1cc2nc(N3CCCC3)nc(NCC3CCCCC3)c2cc1OC	-43.5% (active)
C=C1C(=O)O[C@H]2[C@H]1CC/C(COC(=O)c1cc3cc(OC)ccc3[nH]1)=C\CC[C@@]1(C)O[C@@H]21	-76.2% (active)
Cc1nc2c3c(-c4ccccc4)c(-c4ccccc4)oc3ncn2n1	101%
Clc1ccc2c(NCCNc3nc(N4CCCCC4)nc4ccccc34)ccnc2c1	-61.8% (active)
COc1ccc(-c2cc(C(=O)N=Nc3c(O)[nH]c4ccc(Br)cc34)no2)cc1	97.6%
CC(=O)O[C@H]1CC[C@]2(C)[C@H]3CC=C4[C@@H]5CC(C)(C)CC[C@]5(C(=O)NCCNCCNCCN)CC[C@@]4(C)[C@]3(C)CC[C@H]2C1(C)C	96.9%
COc1cc(-c2ccc3c(c2)NC(=O)/C3=C\c2ccc[nH]2)ccc1O	31.4%
COc1ccccc1Nc1nc(-c2cc3cccc(C(F)(F)F)c3oc2=O)cs1	26.8%
C/C1=C\CC[C@@]2(C)O[C@H]2[C@H]2OC(=O)C(CN3CCN(CC4C(=O)O[C@H]5[C@H]4CC/C(C)=C/CC[C@@]4(C)O[C@@H]54)CC3)[C@@H]2CC1 (stereo not given in full)	107%
Nc1ccc(-c2cc3c(NCc4ccccc4)ncnc3s2)cc1	85.1%
O=C(COc1cccc(/C=C2\COc3ccc(Cl)cc3C2=O)c1)c1ccc(Cl)cc1	54.2%
COc1ccc2c(c1)CC/C(=C\c1cncc(Br)c1)C2=O	95.1%
O=C1/C(=C(/c2ccccc2)N2CCOCC2)Cc2ccccc21	90.4%
Cc1nn(-c2ccc(F)cc2)c2ncnc(Oc3ccc(NC(=O)Nc4ccc(Cl)c(C(F)(F)F)c4)cc3)c12	102%
CON1C(=O)CC[C@]2(C)[C@H]3CC[C@@H]4C([C@@]5(C)CCC(=O)O5)CC[C@@]4(C)[C@]3(C)CC[C@H]2C1(C)C (stereo not given in full)	94.6%
CC(C)(CCCN=C(N)Nc1ccc(Cl)cc1)c1ccc(F)cc1	94.6%
